Values joined by “and” are separate entries in the source; they are usually repeats but may differ in a detail not shown here. Equal values may be shown once. Records with an inconclusive call do not appear. A call without a number means that no potency is given here. A structure can be active in one record and inactive in another. Active and inactive are the calls of the source. The call rests on the fitted dose curve; in most records, active means well fitted activation curve with a large enough effect in the repeat runs; inconclusive means weak or mixed curves; inactive means no such curve, though single readings can be large or run the other way.
molecular target: Aryl hydrocarbon receptor (Homo sapiens) (UniProt P35869); experiment: qHTS assay to identify small molecule that activate the aryl hydrocarbon receptor (AhR) signaling pathway (AID 743085); details: HepG2 AhR-luc (HG2L7.5c1), luciferase, 24 h; series mostly up to 70.3 µM; further: nearly all actives have a fitted effect of over 15% in size;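 on activation: HG2L7.5c1 human HepG2 liver cells with stably integrated DRE-driven firefly reporter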
Description: U.S. Tox21 Program National Center for Advancing Translational Sciences [NCATS] NIH Chemical Genomics Center [NCGC] U.S. Environmental Protection Agency [EPA] National Institutes of Environmental Health Sciences [NIEHS] National Toxicology Program [NTP] U.S. Food and Drug Administration [FDA] Tox21 Assay overview: The Aryl hydrocarbon Receptor (AhR), a member of the family of basic helix-loop-helix transcription factors, is crucial to adaptive responses to environmental changes. AhR mediates cellular responses to environmental pollutants such as aromatic hydrocarbons through induction of phase I and II enzymes but also interacts with other nuclear receptor signaling pathways. A cell based HepG2-AhR-luc assay (HG2L7.5c1 cell line, developed by Dr. Michael S. Denison, University of California at Davis, was used to assess the activation of AhR. HepG2 (human hepatocellular carcinoma) cells were stably transfected with an Ah receptor-responsive firefly luciferase reporter gene plasmid containing 20 dioxin responsive elements and luciferase reporter gene. Increased luciferase activity can be used to identify the compounds that induce AhR activation.
Tox21 Assay Protocol Summary: 4000 cells in 5 uL/well were dispensed into white wall/solid bottom 1536-well plates using a Multidrop Combi (Thermo Fisher Scientific Inc., Waltham, MA) dispenser. After the assay plates were incubated at 37C for 5 h, 23 nL of compound or DMSO vehicle was transferred to the assay plates by a pintool station (Kalypsys, San Diego, CA). The plates were incubated at 37C for 24 hr. After 1 ul/well of CellTiter-Fluor reagent (Promega, Madison, WI) was added into the assay plates using a Flying Reagent Dispenser (FRD) (Aurora Discovery, CA), the assay plates were incubated at 37C for 30 min. The fluorescence intensity in the plates was measured using a ViewLux plate reader (PerkinElmer, Shelton, CT), followed by the addition of 4 uL of ONE-Glo Luciferase Assay reagent (Promega) using an FRD (Aurora Discovery). After the assay plates were incubated at room temperature for 30 min, luminescence intensity was measured using a ViewLux plate reader (Perkin Elmer).
Potency means the concentration at half of the fitted maximal effect.

Aryl hydrocarbon receptor (Homo sapiens), sequence (P35869 whole entry, looked up): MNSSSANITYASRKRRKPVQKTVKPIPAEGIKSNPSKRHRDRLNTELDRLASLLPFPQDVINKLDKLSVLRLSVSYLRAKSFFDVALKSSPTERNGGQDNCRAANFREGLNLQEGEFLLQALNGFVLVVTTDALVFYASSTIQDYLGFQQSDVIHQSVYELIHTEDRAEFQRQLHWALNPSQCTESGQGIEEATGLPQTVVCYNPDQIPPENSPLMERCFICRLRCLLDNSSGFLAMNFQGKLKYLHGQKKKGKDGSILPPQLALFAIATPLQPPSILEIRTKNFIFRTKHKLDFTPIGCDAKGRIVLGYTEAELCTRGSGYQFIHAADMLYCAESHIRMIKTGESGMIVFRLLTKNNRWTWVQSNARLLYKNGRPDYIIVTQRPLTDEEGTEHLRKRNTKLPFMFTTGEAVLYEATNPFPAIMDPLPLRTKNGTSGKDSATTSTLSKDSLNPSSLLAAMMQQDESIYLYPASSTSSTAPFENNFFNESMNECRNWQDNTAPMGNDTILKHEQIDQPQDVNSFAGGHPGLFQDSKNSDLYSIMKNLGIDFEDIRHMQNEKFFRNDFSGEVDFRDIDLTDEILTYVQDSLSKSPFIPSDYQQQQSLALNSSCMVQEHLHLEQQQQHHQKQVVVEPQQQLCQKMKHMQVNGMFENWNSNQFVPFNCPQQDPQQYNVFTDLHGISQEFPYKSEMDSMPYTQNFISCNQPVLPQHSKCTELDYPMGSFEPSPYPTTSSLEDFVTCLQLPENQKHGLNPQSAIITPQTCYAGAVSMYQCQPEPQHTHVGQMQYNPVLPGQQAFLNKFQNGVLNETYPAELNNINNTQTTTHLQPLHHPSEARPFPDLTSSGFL

| Compound | Potency |
| --- | --- |
| CNC(C)C(O)c1ccc(O)cc1 (stereo not given) | inactive |
| C[C@@H]([C@H](O)c1ccccc1)N(C)C | inactive |
| CC(N)Cc1ccc(O)cc1 (stereo not given) | inactive |
| OC(c1ccccc1)(c1ccccc1)C1CN2CCC1CC2 (stereo not given) | inactive |
| COC(=O)[C@]12CCC(C)(C)C[C@H]1[C@H]1C(=O)C=C3[C@@]4(C)C=C(C#N)C(=O)C(C)(C)[C@@H]4CC[C@@]3(C)[C@]1(C)CC2 | inactive |
| COc1ccc2c3c1O[C@H]1C(=O)CC[C@H]4[C@@H](C2)N(C)CC[C@]314 | inactive |
| c1ccc(C2(N3CCCC3)CCCCC2)cc1 | 26.6 µM (active) |
| CCOC(=O)C(O)(c1ccc(Cl)cc1)c1ccc(Cl)cc1 | 24.6 µM (active) |
| CCCSc1cc(OC)c(CCN)cc1OC | 29 µM (active) |
| O=C(O)CCCO | inactive |
| COC(COC(N)=O)C1=C(N2CC2)C(=O)C(C)=C(N2CC2)C1=O (stereo not given) | 29.8 µM (active) |
| C=CCC1([C@@H](C)CCC)C(=O)NC(=O)NC1=O | inactive |
| C[C@H]1[C@H]2Cc3ccc(O)cc3[C@]1(C)CCN2CCc1ccccc1 | 12.1 µM (active) |
| C[N+]1(C)[C@@H]2CC[C@H]1CC(OC(=O)c1c[nH]c3ccccc13)C2 (stereo not given in full) | inactive |
| CC(=O)O[C@H]1CC[C@H]2[C@@H]3CCC4=CC(=O)CCC4=C3C=C[C@]12C | inactive |
| CC(=O)OC(C)=O | inactive |
| C[C@@]12C(=O)OC(=O)[C@]1(C)C1CCC2O1 | inactive |
| C[N+]1(C)CCCCC1COC(=O)C(O)(c1ccccc1)c1ccccc1 (stereo not given) | inactive |
| CCON=O | inactive |
| CCC(N)Cc1c[nH]c2ccccc12 (stereo not given) | inactive and 30.7 µM (active) |

| Compound | Potency |
| --- | --- |
| CCCCCCCCCc1ccc(OCCOCCO)cc1 | inactive |
| C[N+]1([O-])[C@@H]2CC(OC(=O)[C@H](CO)c3ccccc3)C[C@H]1[C@@H]1O[C@@H]12 (stereo not given in full) | inactive |
| C[C@@H](Cc1ccccc1)N(C)C | inactive |
| O=P(O)(O)C(Cl)(Cl)P(=O)(O)O | inactive |
| COc1ccc(C)cc1N | inactive |
| CN[C@H]1C[C@@H](N)[C@H](O)[C@@H](O[C@@H]2O[C@H](CO)[C@H](O)[C@@H]3OC4(O[C@H]23)O[C@H](C(N)CO)[C@H](O)[C@H](O)[C@H]4O)[C@@H]1O (stereo not given in full) | inactive |
| COC(=O)[C@H]1[C@@H](OC(=O)c2ccccc2)C[C@@H]2CC[C@H]1N2C | inactive |
| C[C@]12CC[C@H](O)C[C@H]1CC[C@@H]1[C@@H]2CC[C@]2(C)[C@@H](c3ccc(=O)oc3)C[C@H]3O[C@]132 | inactive |
| CN[C@@H]1C[C@@H](c2ccc(Cl)c(Cl)c2)c2ccccc21 | 29.8 µM (active) |
| CC(C)[C@H]1C(=O)N2CCC[C@H]2[C@]2(O)O[C@](NC(=O)[C@@H]3C[C@@H]4c5cccc6[nH]cc(c56)C[C@H]4N(C)C3)(C(C)C)C(=O)N12 | inactive |
| O=C(O)C(c1ccc(Cl)cc1)c1ccc(Cl)cc1 | inactive |
| OCC(c1ccc(Cl)cc1)c1ccc(Cl)cc1 | inactive |
| CCc1cccc(CC)c1N | inactive |
| NC(=O)CN1CC(O)CC1=O (stereo not given) | inactive |
| O=C(CCl)c1ccc(Oc2ccc(C(=O)CCl)cc2)cc1 | inactive |
| CCOC(=O)C1(c2ccccc2)CCCN(C)CC1 (stereo not given) | inactive |
| O=[N+]([O-])c1cc(I)c(O)c(I)c1 | inactive |
| Cc1ccc([N+](=O)[O-])c(C)c1 | inactive |
| CCCCCc1cc(O)c2c(c1)OC(C)(C)c1ccc(C)cc1-2 | 3.35 µM (active) |
| C[C@]12N[C@H](Cc3ccccc31)c1ccccc12 | inactive |

From PubChem BioAssay (Tox21)
